The structures appear in SMILES notation. ± gives the standard deviation of the averaged measurements.

What all share (conditions): concentration: 10 µM; 24 h
The subject of experiment [1] is HCC1569. Kind of experiment: cell number relative to DMSO (% of DMSO); higher = more cells (less growth inhibition / toxicity). The method, boiled down: (§1)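 Cells were seeded at 800 per well in 384-well plates with RPMI containing 10% FBS; both HCC1569 and TDF lines were used. Compounds were added at 10 µM for 24 h at 37 °C, in triplicate, before fixation in 3.7% formaldehyde and staining with a rabbit anti-H1.0 antibody, an AlexaFluor 647 secondary and DAPI. H1.0 nuclear intensity or cell number is reported as percent of the plate control using the median of replicates, and HCC1569 values were smoothed for positional effects.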

The subject of experiment [2] is TDF. The experiment is described as above. A digest of the protocol:
as §1

In experiment [3] the test system is TDF. Kind of experiment: H1.0 immunofluorescence intensity relative to DMSO (% of DMSO); higher = stronger H1.0 induction, active = 120 or more. A digest of the protocol:
as §1

The subject of experiment [4] is HCC1569. Kind of experiment: H1.0 immunofluorescence intensity relative to DMSO (% of DMSO); higher = stronger H1.0 induction, active = 140 or more. The method, boiled down: as §1
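Wherever H1.0 immunofluorescence intensity relative to DMSO is given: TDF is a line of transformed human dermal fibroblasts of mesenchymal origin.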
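Wherever cell number relative to DMSO is given: TDF denotes transformed human dermal fibroblasts of mesenchymal origin.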

Turning to `Nc1nc(Cl)nc2c1ncn2C1OC(CO)C(O)C1F` (configuration not stated) [Clofarabine], the cell number stood at 90.6 in experiment [1] and 45.3 in experiment [2]. In addition, the H1.0 immunofluorescence intensity in experiment [3] was 119 (inactive); in experiment [4], 93.5 (inactive).
`O=C(O)C=Cc1ccc(O)c(O)c1` [Caffeic Acid]: the cell number is 99.9 in experiment [1] and 115 in experiment [2]. Moreover, the H1.0 immunofluorescence intensity in experiment [3] was 87.2 (inactive); in experiment [4], 84.5 (inactive).
As for `NS(=O)(=O)c1ccc2c(c1)C1C=CCC1C(c1ccc(Br)cc1)N2` (configuration not stated), the cell number came to 102 in experiment [1] and 91.3 in experiment [2]. The H1.0 immunofluorescence intensity in experiment [3] is 95.3 (inactive); in experiment [4], 114 (inactive).
Turning to `NC(CCC(=O)NC(CSN=O)C(=O)NCC(=O)O)C(=O)O` (configuration not stated) [S-Nitrosoglutathione], the cell number in experiment [1] amounted to 104; in experiment [2] it was 102. The H1.0 immunofluorescence intensity in experiment [3] was 88.7 (inactive); in experiment [4] it was 90.2 (inactive).
`COc1cc(SC)ccc1C(=O)N1CCC(Cc2ccccc2)CC1` [p38 MAP Kinase Inhibitor VI, JX401]: the cell number in experiment [1] stood at 104; in experiment [2], 101. The H1.0 immunofluorescence intensity is 96.9 (inactive) in experiment [3] and 117 (inactive) in experiment [4].
Consider `CON=C(C(=O)NC1C(=O)N2C(C(=O)O)=C(COC(C)=O)CSC12)c1csc(N)n1` (configuration not stated) [Cefotaxime Acid], for which the results for the cell number in experiment [1] and in experiment [2] were 107 and 99.1, respectively. Further, the values for the H1.0 immunofluorescence intensity in experiment [3] and in experiment [4] were 96.3 (inactive) and 103 (inactive), respectively.
For `N#Cc1cccc(-c2c[nH]c3ncnc(N4CCOCC4)c23)c1` [3-(4-morpholino-7H-pyrrolo[2,3-d]pyrimidin-5-yl)benzonitrile], in that order: 107, 110, 86.3 (inactive) and 80.8 (inactive).
Turning to `O=[NH+]C=C1C=CN(CN2C=CC(=C[NH+]=O)C=C2)C=C1.[Br-].[Br-]` [1,1'-methylenebis(4-(nitrosomethyl)pyridinium) bromide], the results for the cell number in experiment [1] and in experiment [2] were 105 and 99, respectively. For the same compound, the H1.0 immunofluorescence intensity in experiment [3] is 89.7 (inactive); in experiment [4] it was 93.7 (inactive).
For `CC12C=CC(=O)C=C1CCC1C2C(O)CC2(C)C1CCC2(O)C(=O)CO` (configuration not stated) [Prednisolone], in that order: 100, 99.4, 84.9 (inactive) and 115 (inactive).
For the compound `O=C(O)COC(=O)Cc1ccccc1Nc1c(Cl)cccc1Cl` [Aceclofenac], the cell number was found to be 104 in experiment [1] and 101 in experiment [2]. Besides, the figures for the H1.0 immunofluorescence intensity in experiment [3] and in experiment [4] were 95.3 (inactive) and 103 (inactive), respectively.
`Cc1cc(=O)oc2cc(O)ccc12` [4-Methylumbelliferone]: the cell number in experiment [1] and in experiment [2] was 103 each time. Further, the H1.0 immunofluorescence intensity in experiment [3] was 102 (inactive); in experiment [4], 94.5 (inactive).
As for `COc1cc(OC)c(C=C2C(=O)Nc3ccccc32)c(OC)c1`, the cell number was determined as 63.1 in experiment [1] and 11.2 in experiment [2]. Further, the H1.0 immunofluorescence intensity in experiment [3] is 145 (active); in experiment [4], 184 (active).
With `CCCC(CCC)C(N)=O` [2-propylpentanamide], the cell number stood at 112 in experiment [1] and 106 in experiment [2]. The H1.0 immunofluorescence intensity was 97 (inactive) in experiment [3] and 95.6 (inactive) in experiment [4].
For `NS(=O)(=O)c1cc2c(cc1Cl)NC=NS2(=O)=O` [Chlorothiazide], in that order: 105, 105, 95.5 (inactive) and 94 (inactive).
With `CC(C=CC=C(C)C=CC1=C(C)CCCC1(C)C)=CC=CC=C(C)C=CC=C(C)C=CC1=C(C)CCCC1(C)C`, the results for the cell number in experiment [1] and in experiment [2] were 101 and 106, respectively. Further, the H1.0 immunofluorescence intensity was 101 (inactive) in experiment [3] and 103 (inactive) in experiment [4].
Turning to `CCOC(=O)C(C)(C)Oc1ccc(Cl)cc1` [Clofibrate], the cell number in experiment [1] came out at 102 ± 2.9; in experiment [2], 99.8 ± 6.2. The H1.0 immunofluorescence intensity in experiment [3] was 99.5 (inactive); in experiment [4] it was 94.7 (inactive).
Turning to `Cc1[nH]c(C=C2C(=O)Nc3ccc(S(=O)(=O)N(C)c4cccc(Cl)c4)cc32)c(C)c1C(=O)N1CCN(C)CC1` [Met Kinase Inhibitor], the cell number in experiment [1] amounted to 81.6; in experiment [2] it was 59.6. The H1.0 immunofluorescence intensity was 92 (inactive) in experiment [3] and 149 (active) in experiment [4].
Consider `CC(N=C(NC#N)Nc1ccncc1)C(C)(C)C` (configuration not stated) [Pinacidil], for which the cell number in experiment [1] was 103 ± 2.5; in experiment [2], 107 ± 6.8. The values for the H1.0 immunofluorescence intensity in experiment [3] and in experiment [4] were 89.4 (inactive) and 101 (inactive), respectively.
Take `CCCCCC=CCC(O)C=CC=CCCC(=O)O` [Tetranor-12(R)-HETE]: the values for the cell number in experiment [1] and in experiment [2] were 104 and 93.9, respectively. Also, the H1.0 immunofluorescence intensity in experiment [3] is 100 (inactive); in experiment [4], 102 (inactive).
With `Cl.NC(=NCc1ccccc1)NC(=O)c1nc(Cl)c(N)nc1N` [Benzamil hydrochloride], the results for the cell number in experiment [1] and in experiment [2] were 94.7 and 105, respectively. For the same compound, the values for the H1.0 immunofluorescence intensity in experiment [3] and in experiment [4] were 92.3 (inactive) and 105 (inactive), respectively.
Take `O=C(O)Cc1nn(Cc2nc3cc(C(F)(F)F)ccc3s2)c(=O)c2ccccc12`: the cell number in experiment [1] turned out to be 98.1; in experiment [2], 90.1. Moreover, the H1.0 immunofluorescence intensity in experiment [3] was 93.4 (inactive); in experiment [4] it was 97.7 (inactive).
As for `O=[N+]([O-])c1ccc(CSc2ncnc3c2ncn3C2OC(CO)C(O)C2O)cc1` (stereo not drawn) [S-(4-Nitrobenzyl)-6-thioinosine], the cell number in experiment [1] came to 99; in experiment [2] it was 111. The H1.0 immunofluorescence intensity in experiment [3] is 92.2 (inactive); in experiment [4] it was 80.6 (inactive).
In the case of `Cc1cc2c(s1)=Nc1ccccc1NC=2N1CCN(C)CC1` [Olanzapine], the values for the cell number in experiment [1] and in experiment [2] were 106 and 99.4, respectively. In addition, the results for the H1.0 immunofluorescence intensity in experiment [3] and in experiment [4] were 92.2 (inactive) and 95.6 (inactive), respectively.
